This note sets out measurements from PubChem BioAssay AID1159537 (DiRusso Lab, Biochemistry Department, University of Nebraska, 2015).

The structures appear in SMILES notation. Screen size: about 44,000 compounds; about 370 (0.84%) were called active. No rule for the calls is given here. The sample as a whole holds a higher share of actives than the screen did.

A short description of the test: inducers of TAG accumulation in Chlamydomonas, primary screen, qHTS, Chlamydomonas reinhardtii (AID 1159537).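 Also: hits raise Nile Red signal meaning more stored TAG.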 The settings on record: Nile Red fluorescence, 72 h, screened at 10 µM (by protocol). For orientation: Quantitative high-throughput screening tests each substance at several concentrations.
Turning to `Cc1ccc(C(C)C)cc1OCCN1CCCC1`, the call was inactive. Under `COc1ccccc1CN(C)C1CCN(C)CC1` stands “inactive”; under `CCn1c2c(c3cc([N+](=O)[O-])ccc31)CCCC2=O`, “inactive”; under `COC(=O)NC(c1ccc(Br)cc1)C(Cl)(Cl)Cl` (centres undefined), “inactive”. For `Cc1ccc(NC(=O)c2ccccc2Br)cc1C` the value was “inactive”. Under `Cc1cc(=O)[nH]c(SCc2ccc(Cl)cc2)n1` stands “inactive”; under `Cn1c(SCC(=O)Nc2ccccc2)nc2ccccc21`, “inactive”; under `C=CCn1c(=O)c(C2=NS(=O)(=O)c3ccccc3N2)c(O)c2ccccc21`, “inactive”. On to `NC(=O)c1c(NC(=O)COc2ccc([N+](=O)[O-])cc2)sc2c1CCCC2`, for which the result was inactive. For `CCCC(=O)Nc1cccc(NC(=O)COc2ccc(C)c(C)c2)c1` the value was “inactive”; for `O=[N+]([O-])c1ccc(S(=O)(=O)Nc2cc(Cl)ccc2O)cc1`, “inactive”; for `O=C(Nc1ccc([N+](=O)[O-])cc1Br)c1ccncc1`, “inactive”. Under `Cc1cc(Cl)ccc1NC(=O)c1cccnc1` stands “inactive”. Under `Cc1cc(OCCN2CCOCC2)nc(NCc2ccccc2)n1` stands “inactive”; under `O=C(COc1ccc(Br)cc1Cl)NCCO`, “inactive”; under `CCc1ccc(NC(=O)Nc2ccccc2)cc1`, “inactive”. Turning to `O=[N+]([O-])c1ccccc1/C=C/CN1CCN(C/C=C/c2ccccc2)CC1`, the outcome was inactive. Under `Cc1ccccc1N(C(F)F)S(=O)(=O)c1cc([N+](=O)[O-])ccc1C` stands “inactive”. For `O=C1CCC(=O)N1c1ccc(S(=O)(=O)c2ccc(N3C(=O)CCC3=O)cc2)cc1`, the outcome was inactive. Consider `O=C(COc1cccc([N+](=O)[O-])c1)Nc1ccc(-c2nnc(-c3ccco3)o2)cc1`, for which the result was inactive.

As for `COc1cccc(OCCOc2ccc(C)cc2OC)c1`, the molecule was called inactive. For `Cc1ccc(C(=O)Nc2cccc(O)c2)cc1S(=O)(=O)N1CCC(C)CC1` the value was “inactive”; for `Cc1ccc(CNC(=O)c2ccccc2Br)cc1`, “inactive”; for `NCCNc1ccc([N+](=O)[O-])c(N2CCCCC2)c1`, “inactive”. In the case of `CC1(C)CC(=O)c2cnc3cc(-c4ccccc4)nn3c2C1`, the call was inactive. For `CC(=O)Nc1ccc(CN2CCOCC2)cc1` the value was “inactive”. For the molecule `CCc1ccc(OCCN2CCCC(C)C2)cc1` (centres undefined), the molecule was called inactive. `CN(C)CCNC(=O)c1ccc(Cl)cc1`: the call was inactive. Consider `COc1ccc(CC(=O)NC(c2ccccc2)c2ccccc2)cc1OC`, for which the call was inactive. For `COc1ccc(/C=C(/NC(=O)c2ccco2)C(=O)Nc2ccc([N+](=O)[O-])cc2)cc1` the value was “inactive”; for `CS(=O)(=O)N(CC(=O)N1CCCC1)c1ccc(I)cc1`, “inactive”; for `Cc1cc(OCCCCN2CCOCC2)ccc1C(C)C`, “active”.

As for `O=C(NCCCN1CCOCC1)c1ccccc1Br`, the outcome was inactive. Take `OCCN(Cc1ccccc1)Cc1ccc(-c2ccccc2)cc1`: the molecule was called inactive. For `O=C(CCCc1ccccc1)Nc1cccc(Cl)c1` the value was “inactive”; for `Cc1cc(OCCN2CCN(C)CC2)ccc1C(C)C`, “active”; for `Cc1ccc(SCC(=O)Nc2ccc3c(c2)OCCO3)cc1`, “inactive”. `Cc1cc(C)c(NC(=O)c2ccc(F)cc2)c(C)c1`: the molecule was called inactive.

As for `Clc1ccc(-c2nnc3ccc(NCc4ccccc4)nn23)cc1`, the result was inactive. Consider `O=[N+]([O-])c1ccccc1OCCCCN1CCCCC1`, for which the molecule was classed as inactive. Under `CCc1ccc(N2CC(C(=O)NC(C)CC)CC2=O)cc1` (centres undefined) stands “inactive”.

On to `CNC(=O)C(=O)NCCc1ccccc1`, for which the outcome was inactive. Under `O=C(COc1ccc(Br)cc1)N1CCN(c2ccccc2F)CC1` stands “inactive”; under `O=C1C(=O)N(c2ccccc2)C(c2ccccc2[N+](=O)[O-])C1=C(O)c1ccccc1` (centres undefined), “inactive”. For `Cc1cc(N/C=C/C(=O)c2cccs2)no1` the value was “inactive”.

As for `Clc1ccc(-n2nnnc2SCc2nn[nH]n2)cc1`, the call was inactive. For `Cc1nc(-c2c[nH]c3ccccc23)cs1` the value was “inactive”.

Turning to `CCCC1CCc2c(sc(NC(=O)C3C4C=CC(C4)C3C(=O)O)c2C(N)=O)C1` (centres undefined), the molecule was classed as inactive. Turning to `Cc1cccc(NC(=O)C(=O)NC(C)c2ccccc2)c1` (centres undefined), the molecule was classed as inactive. Under `CCOc1ccc(CN2CCCN(C)CC2)cc1` stands “inactive”; under `CC(C)(C)C1CCC(NCc2ccncc2)CC1` (centres undefined), “active”. Under `CCOC(=O)N1CCN(C2CCN(CC)CC2)CC1` stands “inactive”. For `Cc1cc(C)nc(NS(=O)(=O)c2ccc(N/C=C\C(=O)c3cccs3)cc2)n1` the value was “inactive”; for `O=C(Nc1cccc(Cl)c1Cl)c1ccc(I)o1`, “inactive”; for `CC(=O)NS(=O)(=O)c1ccc(NC(=O)C2C3C=CC(C3)C2C(=O)O)cc1` (centres undefined), “inactive”.

As to `Clc1ccc(OCCOCCN2CCCC2)c(Br)c1`, the molecule was classed as active. `O=C(Nc1cccc(Cl)c1)Nc1ccccn1`: the outcome was inactive. For `CC(C)c1ccc(OCC(=O)N2CCCC2)cc1` the value was “inactive”.

`NC(=O)c1ccc2[nH]c3c(c2c1)CCCC3`: the call was inactive. In the case of `COc1ccc(Cl)cc1NC(=O)CSc1nc2ncccc2[nH]1`, the result was inactive. For `COc1cc(C=O)cc(Br)c1OCc1ccccn1`, the result was inactive.

For `NNc1ncnc2sc3c(c12)CCCC3`, the result was inactive.

In the case of `Cc1ccc(C(=O)N2CCN(c3ccccc3)CC2)cc1`, the outcome was inactive. For `COc1ccc(CNC(=O)C(c2ccccc2)c2ccccc2)cc1` the value was “inactive”; for `O=C(NCc1cccnc1)C(O)(c1ccccc1)c1ccccc1`, “inactive”; for `CCCc1ccc(OCC(O)CN2CCN(CCO)CC2)cc1` (centres undefined), “inactive”. Under `COc1ccc(N(CC(=O)Nc2ccc(C)cc2)S(C)(=O)=O)c(OC)c1` stands “inactive”; under `COc1ccc(C(=O)N2CCC(C(=O)Nc3ccc(OCc4ccccc4)cc3)CC2)cc1`, “inactive”. Turning to `O=C(c1ccc([N+](=O)[O-])cc1)N1CCN(C2CCCC2)CC1`, the result was inactive. In the case of `O=C(O)c1sc2ccccc2c1Cl`, the molecule was classed as inactive. Under `COc1ccc(N(CC(=O)N(C)Cc2ccccc2)S(C)(=O)=O)cc1OC` stands “inactive”; under `COc1ccc(N=C2NC(=O)CC(C(=O)Nc3ccc(Cl)cc3)S2)cc1` (centres undefined), “inactive”; under `Nc1cc(-c2ccccc2)nn1-c1ccccc1`, “inactive”. Under `CC(=O)c1cc2c(cc1NC(=O)c1ccccc1Cl)OCCO2` stands “inactive”; under `CC(=O)Nc1ccc(NC(=O)c2ccc(F)cc2)cc1`, “inactive”; under `NC(=O)c1ccc(NC(=O)C(Sc2ccccc2)c2ccccc2)cc1` (centres undefined), “inactive”. Regarding `COc1c(S(=O)(=O)NCc2ccncc2)ccc(Cl)c1Cl`, the result was inactive. For `CC1CCN(c2ccc(C(=O)O)cc2[N+](=O)[O-])CC1` the value was “inactive”; for `Fc1ccccc1OCCN1CCCC1`, “inactive”; for `Cc1ccc(NS(=O)(=O)c2ccc(C(C)(C)C)cc2)cn1`, “inactive”.

Regarding `O=S(=O)(NCCN1CCOCC1)c1ccc(I)cc1`, the molecule was classed as inactive. Under `O=C(Cc1ccc(Cl)cc1)N1CCN(c2ccc(Cl)cc2[N+](=O)[O-])CC1` stands “inactive”; under `CS(=O)(=O)N1CCN(c2ccc(C(=O)NC3C4CC5CC(C4)CC3C5)cc2[N+](=O)[O-])CC1` (centres undefined), “inactive”.

On to `Cc1cc(C)c2nc(C)cc(Nc3ccc4c(c3)OCCO4)c2c1`, for which the molecule was called inactive. Under `NC(=O)c1sc2cc([N+](=O)[O-])ccc2c1Cl` stands “inactive”; under `O=C(Nc1cccc(F)c1)N1CCN(c2ccccc2F)CC1`, “inactive”; under `c1ccc(CCc2nc(-c3ccncc3)no2)cc1`, “active”. Under `COc1ccc(OC)c(NC(=O)CC2CCCCC2)c1` stands “inactive”; under `CCN(CC)CCC(=O)c1ccc(C(C)C)cc1`, “inactive”. For `CCOc1ccc2nc(SCC(=O)NC(C)=O)sc2c1` the value was “inactive”; for `CCOc1ccc(-c2cc(C(=O)NCc3ccccn3)c3ccccc3n2)cc1`, “inactive”; for `O=C(COc1ccc(Br)cc1)Nc1ccc(N2CCOCC2)cc1`, “inactive”.

Consider `CC(=O)N1CCN(Cc2c(Cl)cccc2Cl)CC1`, for which the outcome was inactive. Under `Cc1cccc(OCC(=O)Nc2cc(-c3nc4ncccc4o3)ccc2C)c1` stands “inactive”. For `O=C(O)c1ccc(C(=O)O)c(S(=O)(=O)c2cc(C(=O)O)ccc2C(=O)O)c1` the value was “inactive”. Turning to `O=C(COc1ccc([N+](=O)[O-])cc1)Nc1ccc(Cl)cc1`, the outcome was inactive. For `CCN(CC)CCCOc1ccc(C)cc1[N+](=O)[O-]` the value was “inactive”; for `O=C(COc1ccc([N+](=O)[O-])cc1)Nc1cccc(Br)c1`, “inactive”; for `Cc1ccc2oc(-c3ccc(C)c(N)c3)nc2c1`, “inactive”.

Turning to `Cc1ccccc1-c1nc(-c2ccncc2)no1`, the molecule was classed as inactive. Under `COc1ccc(-c2cc(C(=O)Nc3cccnc3)c3ccccc3n2)cc1` stands “inactive”; under `Clc1ccccc1OCCCCN1CCOCC1`, “active”; under `C(=C\c1ccccc1)/CN1CCN(CC2CCCCC2)CC1`, “active”. For `CCOc1ccc(C(=O)NCCc2ccc(F)cc2)cc1`, the molecule was classed as inactive.

As for `NC(=O)c1cc(NC(=O)CCC(=O)O)ccc1N1CCOCC1`, the result was inactive. Under `O=C(O)Cn1c2ccccc2c2cc([N+](=O)[O-])ccc21` stands “inactive”. `Cc1ccc(OCCOCCN2CCN(C)CC2)c(Br)c1`: the molecule was classed as inactive. For `CCc1cccc(C)c1NC(=O)c1cc(OC)cc(OC)c1` the value was “inactive”. Take `CCOc1ccc(NC(=O)C(=O)NCCc2ccc(Cl)cc2)cc1`: the call was inactive. For `Cc1nnc(NC(=O)CSc2nnnn2-c2ccc(Cl)cc2)s1` the value was “inactive”. For `Cc1cccc(NC(=O)c2ccc(Cl)c(Cl)c2)c1C` the value was “inactive”; for `Clc1cc(Br)ccc1OCCCCN1CCOCC1`, “active”.

For `O=S(=O)(CCc1ccccc1)Nc1ccccc1`, the molecule was called inactive. Under `O=C(CCN1CCCC1)Nc1ccc2c(c1)CCC2` stands “inactive”; under `O=C(Nc1ccccc1C(=O)NCCN1CCOCC1)c1cccc(I)c1`, “inactive”; under `O=C(Nc1ccccc1)N1CCN(Cc2ccccc2)CC1`, “inactive”. Turning to `O=C(Cc1ccc(F)cc1)NCc1ccncc1`, the result was inactive. Under `COc1ccc(Cl)cc1N(CC(=O)NCC1CCCO1)S(C)(=O)=O` (centres undefined) stands “inactive”; under `Cc1cccc(C)c1OCC(=O)Nc1ccc([N+](=O)[O-])cc1`, “inactive”.
